The values below come from PubChem BioAssay (Tox21).

A short description of this assay: Nuclear factor erythroid 2-related factor 2/antioxidant responsive element (Nrf2/ARE) small molecule agonists: qHTS cell viability counter screen in human keratinocytes (AID 1919968). Also: nearly all actives have a fitted effect of over 55% in size. Summed up:
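Fluorescence read-out from CellTiter-Fluor after 1 h at 37 C. Wells held HaCaT-derived ARE-luciferase reporter cells (1,500/well) treated 23 h with DMSO-dissolved compounds. Run in the same wells as the luciferase agonist read.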

Inconclusive results are not listed. A call without a number means that no potency is given here. The source made the active and inactive calls. Calls follow the shape of the dose curve; as a rule, active = well fitted cell-killing curve with a large enough effect in the repeat runs; inconclusive = weak or mixed curves, or effect the other way; inactive = flat fitted curve, though single readings scatter.

On to `C1=CC2C3C=CC(C3)C2C1` (centres undefined), for which the Potency entry is “inactive”.

As for `COc1cc(C(C)=O)ccc1OCCCN1CCC(c2noc3cc(F)ccc23)CC1`, the Potency entry is “inactive”.

For the compound `O=C(Cl)c1ccc(Cl)cc1Cl`, the Potency entry was “inactive”.

Regarding `O=C(CS)OCCOC(=O)CS`, the Potency entry was “inactive”.
